Laboratory results as given in ChEMBL document CHEMBL3433997, “St. Jude Leishmania screening dataset” (2016).

Target: Glucose transporter (Leishmania mexicana) (UniProt O61059)
Assay: ST_JUDE_LEISH: Cytotoxicity at 2uM final concentration against transgenic Leishmania Mexicana promastigotes LmGT2 that are glucose transport deficient and complemented with the L. Mexicana glucose transporter 2. Activity is measured by DNA content using SYBR green in vitro
Assay type: functional

| SMILES | inhibition |
| --- | --- |
| Cc1cc(C(F)(F)F)cc(-n2ncc(-c3ccc(C(=O)NCCNCc4ccccc4)cc3)c2N)n1 | -0.24% |
| COc1ccc(NC(=O)CCNc2cc(C)nc(NCCOc3ccccc3)n2)cc1 | 1.92% |
| N#CCOc1c(C2CCN(CCCCNC(=O)c3ccc(-c4ccc(C(F)(F)F)cc4)cc3)CC2)ccc2c1CCCC2 | 3.28% |
| CN1CCOc2ccc(Nc3nnc(-c4cccc(-c5cccnc5)c4)o3)cc2C1 | 1.35% |
| CN(C)Cc1ccc(CN2CCN(CCOc3ccc(-c4ccc(Cl)cc4)cc3)CC2)o1 | 19.2% |
| CC(Oc1c(C2CCN(CCCCNC(=O)c3ccc(-c4ccc(C#N)cc4)cc3)CC2)ccc2c1CCCC2)C(N)=O (centres undefined) | 0.3% |
| O=C(/C=C/c1ccc(Cl)c(Cl)c1)N1CCC(CN2CCC(c3nc4ccccc4n3CCCO)CC2)CC1 | 5.85% |
| O=C(Nc1ccc(-c2nc3ccccc3[nH]2)cc1)c1ccc(Cl)c([N+](=O)[O-])c1 | 1.41% |
| O=C(NC1CCN(CCN2CCC(c3ccccc3C(F)(F)F)CC2)CC1)c1ccc(-c2ccc(Cl)cc2)cc1 | 1.57% |
| CCc1c(CCNC/C=C/C=C/CNCCc2ccc(OC)c(OC)c2CC)ccc(OC)c1OC | 1.71% |
| CN1CCN(CCCN(Cc2cccc(-c3ccc(CNCCc4ccccc4)cc3)c2)C(=O)c2cccs2)CC1 | 3.91% |
| CCCCCCCCS(=O)(=O)NCCCC1CCN(CCCCCNC(=O)C=Cc2ccc(Cl)c(Cl)c2)CC1 | 2.95% |
| Cc1ccccc1N1CCN(c2ncc(C(=O)NC3CC3)cc2Cl)CC1 | 5.71% |
| CS(=O)(=O)c1ccc(CNCc2ccc(-c3cccc(-c4nc5ccccc5[nH]4)c3)cc2)cc1 | 14% |
